The source of these data is paper PMC9911399, “Two distinct binding modes provide the RNA-binding protein RbFox with extraordinary sequence specificity”.

Sequences and labels used below:
B1: GUAAAAU (DNA:RNA)
RNA: GGGAGACCGGAAUUCAGAUUGUCCGUAAAAUUUAAAUCCCGUCGUAGCCACCA
DNA 1: CAATCTGAATTCCGGTCTCCC
DNA 2: TGGTGGCTACGACGGGATT
B2: GGCCGCA (DNA:RNA)
RNA: B1 RNA with U26G, A27C, A28C, A29G, A30C, U31A
DNA 1: CAATCTGAATTCCGGTCTCCC
DNA 2: TGGTGGCTACGACGGGATT
B3: CCUGUUG (DNA:RNA)
RNA: GGGAGACCGGAAUUCAGAUUGUCCCCUGUUGUUAAAUCCCGUCGUAGCCACCA
DNA 1: CAATCTGAATTCCGGTCTCCC
DNA 2: TGGTGGCTACGACGGGATT
B4: AGGGCAC (DNA:RNA)
RNA: B3 RNA with C25A, C26G, U27G, U29C, U30A, G31C
DNA 1: CAATCTGAATTCCGGTCTCCC
DNA 2: TGGTGGCTACGACGGGATT
B5: UAGCUUA (DNA:RNA)
RNA: B3 RNA with C25U, C26A, U27G, G28C, G31A
DNA 1: CAATCTGAATTCCGGTCTCCC
DNA 2: TGGTGGCTACGACGGGATT
B6: GUUAGGG (DNA:RNA)
RNA: B1 RNA with A27U, A29G, A30G, U31G
DNA 1: CAATCTGAATTCCGGTCTCCC
DNA 2: TGGTGGCTACGACGGGATT
B7: ACCGGAG (DNA:RNA)
RNA: B3 RNA with C25A, U27C, U29G, U30A
DNA 1: CAATCTGAATTCCGGTCTCCC
DNA 2: TGGTGGCTACGACGGGATT
B8: AAUUGGC (DNA:RNA)
RNA: B3 RNA with C25A, C26A, G28U, U29G, U30G, G31C
DNA 1: CAATCTGAATTCCGGTCTCCC
DNA 2: TGGTGGCTACGACGGGATT
B9: ACCACUC (DNA:RNA)
RNA: B3 RNA with C25A, U27C, G28A, U29C, G31C
DNA 1: CAATCTGAATTCCGGTCTCCC
DNA 2: TGGTGGCTACGACGGGATT
B10: UGUCCUG (DNA:RNA)
RNA: B3 RNA with C25U, C26G, G28C, U29C
DNA 1: CAATCTGAATTCCGGTCTCCC
DNA 2: TGGTGGCTACGACGGGATT
B11: UGUUAUC (DNA:RNA)
RNA: B3 RNA with C25U, C26G, G28U, U29A, G31C
DNA 1: CAATCTGAATTCCGGTCTCCC
DNA 2: TGGTGGCTACGACGGGATT
B12: UGUCAUC (DNA:RNA)
RNA: B3 RNA with C25U, C26G, G28C, U29A, G31C
DNA 1: CAATCTGAATTCCGGTCTCCC
DNA 2: TGGTGGCTACGACGGGATT
B13: CGUCAUG (DNA:RNA)
RNA: B3 RNA with C26G, G28C, U29A
DNA 1: CAATCTGAATTCCGGTCTCCC
DNA 2: TGGTGGCTACGACGGGATT
B14: GGCUAUG (DNA:RNA)
RNA: B3 RNA with C25G, C26G, U27C, G28U, U29A
DNA 1: CAATCTGAATTCCGGTCTCCC
DNA 2: TGGTGGCTACGACGGGATT
B15: CGUCCUG (DNA:RNA)
RNA: B3 RNA with C26G, G28C, U29C
DNA 1: CAATCTGAATTCCGGTCTCCC
DNA 2: TGGTGGCTACGACGGGATT
B16: UAUGUCG (DNA:RNA)
RNA: B3 RNA with C25U, C26A, U30C
DNA 1: CAATCTGAATTCCGGTCTCCC
DNA 2: TGGTGGCTACGACGGGATT
B17: CUGUAUC (DNA:RNA)
RNA: B3 RNA with C26U, U27G, G28U, U29A, G31C
DNA 1: CAATCTGAATTCCGGTCTCCC
DNA 2: TGGTGGCTACGACGGGATT
B18: UGUCAUG (DNA:RNA)
RNA: B3 RNA with C25U, C26G, G28C, U29A
DNA 1: CAATCTGAATTCCGGTCTCCC
DNA 2: TGGTGGCTACGACGGGATT
B19: UGUUAUG (DNA:RNA)
RNA: B3 RNA with C25U, C26G, G28U, U29A
DNA 1: CAATCTGAATTCCGGTCTCCC
DNA 2: TGGTGGCTACGACGGGATT
B20: GGCUAUC (DNA:RNA)
RNA: B1 RNA with U26G, A27C, A28U, A30U, U31C
DNA 1: CAATCTGAATTCCGGTCTCCC
DNA 2: TGGTGGCTACGACGGGATT
B21: UGUAUCU (DNA:RNA)
RNA: B3 RNA with C25U, C26G, G28A, U30C, G31U
DNA 1: CAATCTGAATTCCGGTCTCCC
DNA 2: TGGTGGCTACGACGGGATT
B22: UUGGUUA (DNA:RNA)
RNA: B3 RNA with C25U, C26U, U27G, G31A
DNA 1: CAATCTGAATTCCGGTCTCCC
DNA 2: TGGTGGCTACGACGGGATT
B23: AUGACAU (DNA:RNA)
RNA: B1 RNA with G25A, A27G, A29C
DNA 1: CAATCTGAATTCCGGTCTCCC
DNA 2: TGGTGGCTACGACGGGATT
B24: CAAGGUA (DNA:RNA)
RNA: B3 RNA with C26A, U27A, U29G, G31A
DNA 1: CAATCTGAATTCCGGTCTCCC
DNA 2: TGGTGGCTACGACGGGATT
B25: UCUUGCG (DNA:RNA)
RNA: B3 RNA with C25U, G28U, U29G, U30C
DNA 1: CAATCTGAATTCCGGTCTCCC
DNA 2: TGGTGGCTACGACGGGATT
B26: UCUAAUU (DNA:RNA)
RNA: B3 RNA with C25U, G28A, U29A, G31U
DNA 1: CAATCTGAATTCCGGTCTCCC
DNA 2: TGGTGGCTACGACGGGATT
B27: AUACAAA (DNA:RNA)
RNA: B1 RNA with G25A, A28C, U31A
DNA 1: CAATCTGAATTCCGGTCTCCC
DNA 2: TGGTGGCTACGACGGGATT
B28: GGAUCUA (DNA:RNA)
RNA: B1 RNA with U26G, A28U, A29C, A30U, U31A
DNA 1: CAATCTGAATTCCGGTCTCCC
DNA 2: TGGTGGCTACGACGGGATT
B29: GUCCCCG (DNA:RNA)
RNA: B1 RNA with A27C, A28C, A29C, A30C, U31G
DNA 1: CAATCTGAATTCCGGTCTCCC
DNA 2: TGGTGGCTACGACGGGATT
B30: UGUAGGU (DNA:RNA)
RNA: B1 RNA with G25U, U26G, A27U, A29G, A30G
DNA 1: CAATCTGAATTCCGGTCTCCC
DNA 2: TGGTGGCTACGACGGGATT
B31: UGUAUGU (DNA:RNA)
RNA: B3 RNA with C25U, C26G, G28A, U30G, G31U
DNA 1: CAATCTGAATTCCGGTCTCCC
DNA 2: TGGTGGCTACGACGGGATT
B32: CUGUAUG (DNA:RNA)
RNA: B3 RNA with C26U, U27G, G28U, U29A
DNA 1: CAATCTGAATTCCGGTCTCCC
DNA 2: TGGTGGCTACGACGGGATT
B33: GGUCAUG (DNA:RNA)
RNA: B3 RNA with C25G, C26G, G28C, U29A
DNA 1: CAATCTGAATTCCGGTCTCCC
DNA 2: TGGTGGCTACGACGGGATT
B34: CUGUGUA (DNA:RNA)
RNA: B3 RNA with C26U, U27G, G28U, U29G, G31A
DNA 1: CAATCTGAATTCCGGTCTCCC
DNA 2: TGGTGGCTACGACGGGATT
B35: CCCUGUA (DNA:RNA)
RNA: B3 RNA with U27C, G28U, U29G, G31A
DNA 1: CAATCTGAATTCCGGTCTCCC
DNA 2: TGGTGGCTACGACGGGATT
B36: GUCAUGU (DNA:RNA)
RNA: B1 RNA with A27C, A29U, A30G
DNA 1: CAATCTGAATTCCGGTCTCCC
DNA 2: TGGTGGCTACGACGGGATT
B37: GUCCUGU (DNA:RNA)
RNA: B1 RNA with A27C, A28C, A29U, A30G
DNA 1: CAATCTGAATTCCGGTCTCCC
DNA 2: TGGTGGCTACGACGGGATT
B38: UGCUAUG (DNA:RNA)
RNA: B3 RNA with C25U, C26G, U27C, G28U, U29A
DNA 1: CAATCTGAATTCCGGTCTCCC
DNA 2: TGGTGGCTACGACGGGATT
B39: CGCUAUG (DNA:RNA)
RNA: B3 RNA with C26G, U27C, G28U, U29A
DNA 1: CAATCTGAATTCCGGTCTCCC
DNA 2: TGGTGGCTACGACGGGATT
B40: UGCUAUC (DNA:RNA)
RNA: B3 RNA with C25U, C26G, U27C, G28U, U29A, G31C
DNA 1: CAATCTGAATTCCGGTCTCCC
DNA 2: TGGTGGCTACGACGGGATT
B41: GGUCAUC (DNA:RNA)
RNA: B3 RNA with C25G, C26G, G28C, U29A, G31C
DNA 1: CAATCTGAATTCCGGTCTCCC
DNA 2: TGGTGGCTACGACGGGATT

Positions count from the first letter of the chain named. In all, about 16,000 sequences were measured (“ka relative to ugcaugu”: median about 0.096, highest 2% from about 0.35 on). For the sample, the highest values were picked, then their nearest neighbours and some sequences at random.

The test concerns the target T1, RBFOX1 RRM RbFoxmut (Fox-RRM*) (Homo sapiens, UniProt Q9NWB1 109-208, R118D;E147R;N151S;E152T).
T1 sequence: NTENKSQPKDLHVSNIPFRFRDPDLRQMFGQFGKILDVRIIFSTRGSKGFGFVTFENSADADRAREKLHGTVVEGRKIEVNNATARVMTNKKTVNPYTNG
The test is described as follows: EMSA; HiTS-Eq, 1 nM pool, 10 min; buffer printed only for the single-RNA assays: 10 mM Tris pH 7.5, 150 mM NaCl, 3.4 mM EDTA, 0.001% NP-40, 30 C. To be noted: tags: His6 N-terminal (pET28a); label: 5' 32P. Put shortly: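 These values rest on relative association constants, computed from read-count changes of each RNA species versus the control reaction and normalised to the cognate motif. Reads came from free RNA recovered by 8% native PAGE after purified RbFox RRM (wild type or mutant) at increasing concentrations was equilibrated for 10 min in 50 µL with 1 nM of a 5′-radiolabelled pool with 7 randomized nucleotides and DNA-annealed flanks.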
Background: In EMSA bound probe runs differently from free probe, usually more slowly.
For B1, the binding signal was 0.0936 KA relative to UGCAUGU.

For B2, the binding signal was 0.107 KA relative to UGCAUGU.

B3: the binding signal was 0.136 KA relative to UGCAUGU.

With B4, the binding signal was 0.0707 KA relative to UGCAUGU.

With B5, the binding signal was 0.134 KA relative to UGCAUGU.

On to B6, for which the binding signal is 0.0712 KA relative to UGCAUGU.

Consider B7, for which the binding signal is 0.0806 KA relative to UGCAUGU.

As to B8, the binding signal was 0.114 KA relative to UGCAUGU.

Consider B9, for which the binding signal is 0.0459 KA relative to UGCAUGU.

As to B10, the binding signal was 0.133 KA relative to UGCAUGU.

B11: the binding signal was 0.351 KA relative to UGCAUGU.

In the case of B12, the binding signal is 0.183 KA relative to UGCAUGU.

Turning to B13, the binding signal was 0.275 KA relative to UGCAUGU.

As to B14, the binding signal is 0.405 KA relative to UGCAUGU.

On to B15, for which the binding signal was 0.132 KA relative to UGCAUGU.

As for B16, the binding signal was 0.133 KA relative to UGCAUGU.

Turning to B17, the binding signal is 0.362 KA relative to UGCAUGU.

With B18, the binding signal was 0.597 KA relative to UGCAUGU.

With B19, the binding signal is 1.04 KA relative to UGCAUGU.

Take B20: the binding signal was 0.226 KA relative to UGCAUGU.

Regarding B21, the binding signal was 0.296 KA relative to UGCAUGU.

As to B22, the binding signal is 0.155 KA relative to UGCAUGU.

For the molecule B23, the binding signal is 0.0668 KA relative to UGCAUGU.

For the molecule B24, the binding signal is 0.124 KA relative to UGCAUGU.

As for B25, the binding signal is 0.168 KA relative to UGCAUGU.

B26: the binding signal was 0.0829 KA relative to UGCAUGU.

With B27, the binding signal was 0.0876 KA relative to UGCAUGU.

In the case of B28, the binding signal was 0.154 KA relative to UGCAUGU.

Take B29: the binding signal is 0.0635 KA relative to UGCAUGU.

Turning to B30, the binding signal was 0.126 KA relative to UGCAUGU.

B31: the binding signal was 0.914 KA relative to UGCAUGU.

With B32, the binding signal is 1.11 KA relative to UGCAUGU.

In the case of B33, the binding signal was 0.512 KA relative to UGCAUGU.

Consider B34, for which the binding signal is 0.281 KA relative to UGCAUGU.

In the case of B35, the binding signal is 0.201 KA relative to UGCAUGU.

As for B36, the binding signal was 0.288 KA relative to UGCAUGU.

On to B37, for which the binding signal was 0.135 KA relative to UGCAUGU.

For the molecule B38, the binding signal was 0.863 KA relative to UGCAUGU.

In the case of B39, the binding signal is 0.184 KA relative to UGCAUGU.

For the molecule B40, the binding signal was 0.255 KA relative to UGCAUGU.

Take B41: the binding signal is 0.152 KA relative to UGCAUGU.
